Test results reported in PubChem BioAssay AID1490 (National Center for Advancing Translational Sciences (NCATS), 2009).
Hit rate of the full screen: of about 310,000 compounds, about 11,000 (3.5%) were called active. About 4% were inconclusive and are not listed. The sample holds actives, similar compounds and a random draw of the others, so the mix is not that of the screen. Calls come from the whole dose curve; as a rule, active = well fitted inhibition curve with a large enough effect; inconclusive = small, poorly fitted or top-dose-only effect, or another doubt; inactive = no such curve, though single readings can be large or run the other way.
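Note: the enzyme is Sfp with the accession as filed and its product quenches rhodamine fluorescence.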
Potency is the fitted concentration of half-maximal effect.
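Throughout, for largest response in the series, negative = inhibition: 0% = enzyme reaction without inhibitor and -100% = no enzyme wells.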

Each compound was assayed against 4'-phosphopantetheinyl transferase ffp (Bacillus subtilis) (UniProt Q9F4F7) (assay: qHTS Assay for Inhibitors of Bacillus subtilis Sfp phosphopantetheinyl transferase (PPTase)). Settings: Biochemical Sfp PPTase activity.
Outline: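 With Hepes-Na pH 7.6 buffer containing 10 mM MgCl2, Sfp (15 nM) modified BHQ-2-YbbR (12.5 uM) using rhodamine-CoA (5 uM). Two reads 30 minutes apart at 525/598 nm yielded each well's rate.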
In the case of `O=C(N/N=C\C1CC=CCC1)c1ccc(Br)o1` (stereo not drawn), the largest response in the series, negative = inhibition is reported as 5.57% (inactive).
In the case of `Cc1cc(C)nc(N/N=C/c2ccncc2)n1`, the largest response in the series, negative = inhibition is reported as -9.4% (inactive).
For `O=C1OC(/C=C/c2ccccc2)=NC/1=C/c1ccco1`, the largest response in the series, negative = inhibition was 12.2% (inactive).
For `CCOC(=O)c1c(C)[nH]c2c1-c1ccccc1C(=O)C2=O`, the largest response in the series, negative = inhibition was 4.96% (inactive).
In the case of `CCCCCCCCCCOC(=O)Cn1c(COc2ccc(C)cc2)[n+](C)c2ccccc21`, the Potency is reported as 31.6 µM (active).
In the case of `CCOC(=O)c1ccc(N2C(=O)CC(N(C)Cc3ccccc3)C2=O)cc1` (stereo not drawn), the largest response in the series, negative = inhibition is reported as 16.2% (inactive).
In the case of `O=C(CN1CCN(c2ccccc2)CC1)Nc1ccc(F)cc1`, the largest response in the series, negative = inhibition is reported as 7.85% (inactive).
`Cc1ccc(S(=O)(=O)CC(=O)NC(C)c2ccccc2)cc1` (stereo not drawn) was tested, and the largest response in the series, negative = inhibition was 12.8% (inactive).
For `COC(=O)c1cnn2c(C(F)(F)F)cc(-c3ccco3)nc12`, the largest response in the series, negative = inhibition was -3.33% (inactive).
`COC(=O)c1sc(=S)n(-c2ccccc2)c1N` was tested, and the Potency was 31.6 µM (active).
`CC(C)(C)NCC(O)COc1cccc2[nH]c(=O)[nH]c12` (stereo not drawn) was tested, and the largest response in the series, negative = inhibition was 6.07% (inactive).
With `Cc1cc(C)c(OCC(=O)N/N=C/c2ccco2)c(C)c1` the largest response in the series, negative = inhibition was 2.54% (inactive).
With `O=C(CCN1c2ccccc2Sc2ccccc21)Nc1ccccc1` the largest response in the series, negative = inhibition was -1.89% (inactive).
`O=C(Nc1cn(-c2ccccc2)nc1-c1ccccc1)c1ccccc1` was tested, and the largest response in the series, negative = inhibition was -4.06% (inactive).
`CC(C)c1ccc(NC(=O)[C@@H](NC(=O)N2CC(=O)Nc3ccccc32)C(C)C)cc1` was tested, and the largest response in the series, negative = inhibition was 4.22% (inactive).
With `O=c1[nH]c2c(c(=O)n1Cc1ccccc1)CCC2` the largest response in the series, negative = inhibition was 4.99% (inactive).
With `CC(O)c1nc2c(c(=O)n(C)c(=O)n2C)n1C` (stereo not drawn) the largest response in the series, negative = inhibition was 11.9% (inactive).
With `O=C(CCCN1C(=O)/C(=C\c2ccco2)SC1=S)Nc1cccc2ccccc12` the Potency was 56.2 µM (active).
For `COc1ccc(-c2nc3c(s2)CCc2onc(-c4ccc(OC)cc4)c2-3)cc1`, the largest response in the series, negative = inhibition was 4.62% (inactive).
For `COC(=O)c1cc(C)sc1NC(=O)CC1Nc2ccccc2NC1=O` (stereo not drawn), the Potency was 79.4 µM (active).
In the case of `Cc1ccc(-c2ccc(/C=N/NC(=O)CN3CCOCC3)o2)cc1[N+](=O)[O-]`, the Potency is reported as 50.1 µM (active).
For `Cc1ccn2c(=O)c(C(=O)NCCC3=CCCCC3)c(O)nc2c1`, the largest response in the series, negative = inhibition was -5.56% (inactive).
In the case of `O=C(Nc1cccc2ncccc12)C(Cl)(Cl)Cl`, the largest response in the series, negative = inhibition is reported as 5.72% (inactive).
With `CS(=O)(=O)c1sc(C(=O)NC(=S)Nc2ccc(OC(F)(F)F)cc2)c2c1C=CCC2` the Potency was 44.7 µM (active).
`CCCC(=O)N1CCC(CCC(=O)NC2CC2)CC1` was tested, and the largest response in the series, negative = inhibition was 11.2% (inactive).
With `N#Cc1c(C(F)(F)F)cc(-c2ccc(Cl)cc2)nc1SCC(=O)O` the largest response in the series, negative = inhibition was 7.84% (inactive).
With `O=C(c1n[nH]c2c1CCC2)N1CCCC(Nc2cccc(F)c2)C1` (stereo not drawn) the largest response in the series, negative = inhibition was 4.84% (inactive).
`O=C(CCCN1C(=O)/C(=C/c2ccccc2)SC1=S)Nc1ccc(O)cc1` was tested, and the largest response in the series, negative = inhibition was 12.2% (inactive).
With `Cc1cc(NC(=O)CSc2nc3c(cc2C#N)CCCCC3)no1` the largest response in the series, negative = inhibition was 15.4% (inactive).
For `Cc1cccc(N2C(=O)CC(SC(N)=Nc3ccccc3)C2=O)c1` (stereo not drawn), the largest response in the series, negative = inhibition was 10.8% (inactive).
For `COc1ccc2[nH]cc(CCN3C(=O)c4ccc(C(=O)O)cc4C3=O)c2c1`, the largest response in the series, negative = inhibition was 20.2% (inactive).
With `Cc1ccc(OCC(=O)Nc2nnc(-c3ccco3)s2)cc1` the Potency was 79.4 µM (active).
`C=CCn1c(=S)[nH]c2scc(-c3ccco3)c2c1=O` was tested, and the Potency was 20 µM (active).
In the case of `Cc1nc([N+](=O)[O-])cn1CC(=O)Nc1ccc(Cl)cc1`, the largest response in the series, negative = inhibition is reported as 16.2% (inactive).
With `O=[N+]([O-])c1cc([N+](=O)[O-])c2cccnc2c1O` the Potency was 39.8 µM (active).
With `CCN(CC(=O)Nc1ccc(C)c(S(=O)(=O)N(C)C)c1)Cc1ccccc1` the largest response in the series, negative = inhibition was -18.4% (inactive).
With `CC1CC(C)CN(CCCNC(=O)c2csc3c2CCCCC3)C1` (stereo not drawn) the largest response in the series, negative = inhibition was 5.49% (inactive).
`Cc1nc2ccc(NC(=S)N3CCC(C)CC3)cc2nc1C` was tested, and the largest response in the series, negative = inhibition was 15.4% (inactive).
In the case of `Cc1cc(F)ccc1N1CCC(N2CCN(C)C(CCO)C2)CC1` (stereo not drawn), the largest response in the series, negative = inhibition is reported as 6.62% (inactive).
`Cc1nc2cc(C(F)(F)F)ccc2n1CCNc1nc(-c2cc(Cl)c(N)c(Cl)c2)cs1` was tested, and the largest response in the series, negative = inhibition was 9.07% (inactive).
In the case of `COc1ccc(NC(=O)c2cc(-c3cc(OC)c(OC)c(OC)c3)nc3ccccc23)c(OC)c1`, the largest response in the series, negative = inhibition is reported as 1.5% (inactive).
With `CCCCn1c(-c2cccc(C)c2)nc2cc3[nH]c(=O)c(C(C)C)nc3cc21` the largest response in the series, negative = inhibition was -18.3% (inactive).
`OCCNc1nc(Nc2ccc(Cl)c(Cl)c2)nc2ccccc12` was tested, and the Potency was 79.4 µM (active).
With `O=C1Nc2ccccc2C12Nc1ccccc1S2` (stereo not drawn) the Potency was 20 µM (active).
With `O=C(CN1CCN(Cc2ccccc2)CC1)Nc1ccc(F)c(F)c1` the Potency was 56.2 µM (active).
`CCOC(=O)c1ccc(-c2ccc(C(=O)Nc3cccnc3)o2)cc1` was tested, and the Potency was 44.7 µM (active).
For `COC(=O)c1ccc(COC(=O)c2cnc(Cl)c(Cl)c2)cc1`, the largest response in the series, negative = inhibition was -10.6% (inactive).
With `O=C(NCC(=O)N1CCN(c2ccccc2O)CC1)c1ccc2ccccc2c1` the largest response in the series, negative = inhibition was 2.02% (inactive).
With `O=[N+]([O-])c1ccc(O)c(/C=N/Nc2ccccc2[N+](=O)[O-])c1` the largest response in the series, negative = inhibition was -9.69% (inactive).
For `Cc1ccc(C(=O)NCCN2CCOCC2)cc1C`, the largest response in the series, negative = inhibition was 11.9% (inactive).
For `Cc1c(NC(=O)c2cc(-c3ccc(Br)cc3)on2)c(=O)n(-c2ccccc2)n1C`, the largest response in the series, negative = inhibition was 2.71% (inactive).
`Cc1cc(NC(=O)CCN2CCN(Cc3ccccc3)CC2)ccc1Br` was tested, and the largest response in the series, negative = inhibition was -5.6% (inactive).
For `c1ccc(CSc2nnc(-c3ccco3)c(-c3ccco3)n2)cc1`, the Potency was 35.5 µM (active).
For `O=C(Oc1ccc(Br)cc1C(=S)N1CCOCC1)c1cccc([N+](=O)[O-])c1`, the Potency was 50.1 µM (active).
In the case of `CCCc1cc(C(=O)Nc2ccc(Cl)cn2)cs1`, the largest response in the series, negative = inhibition is reported as 2.86% (inactive).
`COc1ccc(C2/C=C\CN(C(=O)c3ccc(C)cc3)C(Cc3ccccc3)C(=O)N2Cc2ccc(F)cc2)cc1` (stereo not drawn) was tested, and the largest response in the series, negative = inhibition was -6.91% (inactive).
In the case of `O=C(O)CS/C(=C\c1ccc(F)cc1)c1nc2ccccc2s1`, the largest response in the series, negative = inhibition is reported as 27.3% (inactive).
In the case of `CC(=O)c1ccc(NC(=O)c2cc(-c3cccs3)on2)cc1`, the largest response in the series, negative = inhibition is reported as 1.32% (inactive).
In the case of `CC[C@H](C)[C@H](NC(=O)[C@H](Cc1cnc[nH]1)NC(=O)[C@@H](N)CCC(=O)O)C(=O)N1CCC[C@H]1C(=O)N[C@@H](C)C(=O)O`, the largest response in the series, negative = inhibition is reported as 3.28% (inactive).
For `Cc1ccc(-c2ccnc3[nH]n(-c4ccccc4)c(=O)c23)cc1`, the largest response in the series, negative = inhibition was 9.66% (inactive).
In the case of `COc1ccc(NC(=O)CCS(=O)(=O)c2cc3c(cc2Cl)NC(=O)CO3)cc1OC`, the largest response in the series, negative = inhibition is reported as 8.75% (inactive).
In the case of `O=C(CSc1nnc(-c2cccnc2)n1Cc1ccco1)c1ccc(Cl)cc1`, the largest response in the series, negative = inhibition is reported as 5.12% (inactive).
`Cc1cccc(C(=O)OC(C)CN2CCCC2)c1` (stereo not drawn) was tested, and the largest response in the series, negative = inhibition was 6.65% (inactive).
